Results on 15 sequences are retold here after the OligoGym collection.
Further: reference of the scale not given here.

The target of one assay is NDUFA9. The assay can be described thus: pooled miR-30 sensor sort-seq; sequence = guide strand. The settings on record: shRNA.
TACTTTCTCTCCAACAGCCTTA gave a sensor-assay potency score (higher = more potent) of 0.0635.

As to TGTGTTGTACTACTCGTCGGAT, the sensor-assay potency score (higher = more potent) was -0.517. Same read-out and setting: the value for TTCAACTCCAGCTTCCTTGGAC was 0.368; that for TTTAACTGTCTTCCAGCCCAAG was -1.24.

Take TAGAATCTTTATCTCTCGCGTC: the sensor-assay potency score (higher = more potent) is -0.0518. Still for that read-out and setting: the value for TTATTTCAAAGACTCTTGCTAC was -0.0759; that for TTGATGACCACATTGCTGTGTT was 0.542. On the same count and under the same terms, the value for TTGCTGTGTTGTACTACTCGTC was -0.266; that for TTAAGGAATCTATCCTCTCTTC was -0.535; that for TTAACTGCATTAACAATTCCTT was -0.73. Same read-out and setting: next, TGACTGAGGAACGTCCACCTTT: -0.755. TATAGGACCAAACCGATGCATA: the sensor-assay potency score (higher = more potent) was -1.43.

Another assay has as its target NDUFAB1. Described as above. The settings on record: shRNA.
With TGTAATCTACAATTTCTTGTGG, the sensor-assay potency score (higher = more potent) is 0.132.

As to ACAACTGTGTAACTCTACCAGG, the sensor-assay potency score (higher = more potent) is -1.08. Still for that read-out and setting: the value for TGTAACTCTACCAGGAACCTGC was 0.262.
